From publication PMC4336329 (PLoS ONE, 2015)
In all, about 310,000 compounds went through this assay and about 14,000 (4.5%) showed an effect of 50% or more. The effect is printed as a negative number. The sample as a whole holds a higher share of strong results than the screen did.

Target: human ether-à-go-go-related gene (hERG) potassium channel (human, UniProt Q12809)
Assay: primary screen, population patch clamp on CHO cells stably expressing hERG; higher = less effect of the substance
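Note: peak tail current of the secondary pulse compared with the same well before compound.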

human ether-à-go-go-related gene (hERG) potassium channel, sequence (Q12809 whole entry, looked up): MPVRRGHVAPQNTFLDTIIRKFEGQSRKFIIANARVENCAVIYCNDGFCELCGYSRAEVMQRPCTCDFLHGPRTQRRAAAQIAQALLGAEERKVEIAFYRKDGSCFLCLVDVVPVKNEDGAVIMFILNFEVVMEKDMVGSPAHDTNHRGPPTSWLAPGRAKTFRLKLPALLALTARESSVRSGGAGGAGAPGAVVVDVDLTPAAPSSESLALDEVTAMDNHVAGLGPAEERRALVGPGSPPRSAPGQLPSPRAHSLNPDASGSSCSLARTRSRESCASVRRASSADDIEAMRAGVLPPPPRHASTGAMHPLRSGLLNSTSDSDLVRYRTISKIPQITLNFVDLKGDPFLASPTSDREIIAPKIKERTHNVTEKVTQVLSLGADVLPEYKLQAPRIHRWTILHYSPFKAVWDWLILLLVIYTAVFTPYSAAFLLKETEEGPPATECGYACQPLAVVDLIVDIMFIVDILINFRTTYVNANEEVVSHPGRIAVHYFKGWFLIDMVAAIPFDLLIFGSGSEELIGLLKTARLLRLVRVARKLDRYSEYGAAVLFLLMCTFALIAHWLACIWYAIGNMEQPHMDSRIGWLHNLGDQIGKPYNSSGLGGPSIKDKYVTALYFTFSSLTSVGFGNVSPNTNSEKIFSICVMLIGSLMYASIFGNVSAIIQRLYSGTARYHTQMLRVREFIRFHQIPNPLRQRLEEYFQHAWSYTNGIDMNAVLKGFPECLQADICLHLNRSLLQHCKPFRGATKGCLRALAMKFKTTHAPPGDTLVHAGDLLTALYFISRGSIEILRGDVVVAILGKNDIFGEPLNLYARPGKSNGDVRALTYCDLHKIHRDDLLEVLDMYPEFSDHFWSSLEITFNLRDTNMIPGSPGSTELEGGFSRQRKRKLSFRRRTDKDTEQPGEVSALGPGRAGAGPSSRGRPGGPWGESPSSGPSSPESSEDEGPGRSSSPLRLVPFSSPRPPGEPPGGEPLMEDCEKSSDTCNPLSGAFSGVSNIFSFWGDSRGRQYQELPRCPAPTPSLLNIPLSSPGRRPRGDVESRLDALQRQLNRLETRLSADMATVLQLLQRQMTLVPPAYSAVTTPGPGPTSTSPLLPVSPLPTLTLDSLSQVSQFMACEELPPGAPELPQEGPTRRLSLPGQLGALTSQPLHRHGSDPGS

Row | SMILES | hERG current change (%, negative = inhibition) at 10uM
1 | COc1ccc(C2=NN(C(=O)CCC(=O)O)C(c3ccc([N+](=O)[O-])cc3)C2)cc1 (centres unmarked) | 10.2%
2 | COc1ccc(N2CCN(C(c3cccs3)C(C)NS(C)(=O)=O)CC2)cc1 (centres unmarked) | 7.84%
3 | CCOC(=O)N1CCN(C(=O)/C(=C/c2ccc(OC)cc2)NC(=O)c2ccccc2)CC1 | -68.4%
4 | Cc1cc(N2CCN(c3ccccc3)CC2)n2nnnc2n1 | -3.56%
5 | CCN(CC)C(=O)OCc1c(-c2ccccc2)ncc2ccccc12 | -25.5%
6 | Cc1ccc(S(=O)(=O)N(C)C)cc1NC(=O)COC(=O)CCC(=O)c1cccs1 | -21.8%
7 | COC(=O)c1ccccc1OCC(=O)N1CCN(c2ccc(F)cc2)CC1 | -44.9%
8 | CN(C)S(=O)(=O)N1CCN(C(=O)N2CCCCCC2)CC1 | -12.2%
9 | S=C(c1ccc(Br)cc1)N1CCN(Cc2ccccc2)CC1 | -36.3%
10 | COc1ccc(-c2nc(CN3CCC(c4ccccc4)CC3)c(C)o2)cc1OC | -37.7%
11 | COc1cccc(-n2c(C)c3c(OC)cccc(=O)c3c2C)c1 | -11.8%
12 | O=C(CSc1nnc(Cc2cccs2)n1Cc1ccco1)Nc1cccc(Cl)c1 | -13.9%
13 | COCCn1nnnc1CN(CCc1ccccc1)Cc1cc2ccc(C)cc2[nH]c1=O | -57.2%
14 | CCOCC(=O)N1CCN(c2ccc(F)cc2)CC1 | -15.9%
15 | O=C(c1ccc(Cl)c(Cl)c1)c1cc(-c2ccccn2)c(N2CCOCC2)s1 | -29.1%
16 | COc1ccc(S(=O)(=O)N2CCCCCC2)cc1C(=O)NCCc1ccc(F)cc1 | -31.4%
17 | CC(C)[C@@H](C(=O)NCC1CCC(C(=O)O)CC1)n1nnc2ccccc2c1=O (some centres unmarked) | 19.1%
18 | COCCn1cc(C(=O)c2ccccc2OCC(=O)Nc2cc(C)on2)cc(C#N)c1=O | 10.3%
19 | Cn1c(COc2cccc3cccnc23)nnc1SCC(=O)O | 9.13%
20 | O=C(OCc1ccccn1)C1CCN(C(=O)c2ccc(Cl)cc2)CC1 | -36%
21 | CCc1ccc(OCC(O)CN2CCN(c3ccc(OC)cc3)CC2)cc1.Cl (centres unmarked) | -49.3%
22 | O=C(NCCN1CCN(c2ccccc2F)CC1)c1cccn2c(=O)c3ccccc3nc12 | -71.5%
23 | COc1cc(C(=O)Nc2ccccc2N2CCN(S(C)(=O)=O)CC2)cc(OC)c1OC | -29.9%
